# In publication PMC8384837, “Expanding the binding specificity for RNA recognition by a PUF domain”:
# Changes are numbered by the printed parent chain.
# Assays:
# Assay in all cases: yeast three-hybrid, YBZ-1, SC-Leu-His + 0.5 mM 3-AT, 4 days
# Settings in all cases: tags: N-Gal4 AD-HA kept; label: inside an RPR1-promoter hybrid RNA with tandem MS2 sites; ssRNA
# PUM1 PUF domain R5-KAC = PUM1 PUF domain R5-KAC (Homo sapiens, UniProt Q14671 828-1176, C1007K;R1008A;Q1011C)
# How it was run: (§1)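 Pumilio-1 PUF domain libraries, randomized (NNK) at the three base-contacting residues of each repeat, were co-expressed with matching RNA elements from a centromeric plasmid in strain YBZ-1 (LexA–MS2 coat fusion, HIS3 reporter). Transformants were plated on SC-Leu (input) and SC-Leu-His + 0.5 mM 3-AT (selection) for four days, and repeat regions were PCR-amplified and Illumina-sequenced. The interaction score is the log2 change in variant frequency from input to selection, with pseudocount 1 where absent.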
# PUM1 PUF domain R5-NSD = PUM1 PUF domain R5-NSD (Homo sapiens, UniProt Q14671 828-1176, C1007N;R1008S;Q1011D)
# How it was run: as §1
# PUM1 PUF domain R3-LWK = PUM1 PUF domain R3-LWK (Homo sapiens, UniProt Q14671 828-1176, C935L;R936W;Q939K)
# How it was run: as §1
# PUM1 PUF domain R3-MFG = PUM1 PUF domain R3-MFG (Homo sapiens, UniProt Q14671 828-1176, C935M;R936F;Q939G)
# How it was run: as §1
# PUM1 PUF domain R3-YRV = PUM1 PUF domain R3-YRV (Homo sapiens, UniProt Q14671 828-1176, C935Y;Q939V)
# How it was run: as §1
# PUM1 PUF domain R3-FCR = PUM1 PUF domain R3-FCR (Homo sapiens, UniProt Q14671 828-1176, C935F;R936C;Q939R)
# How it was run: as §1
# PUM1 PUF domain R5-RQD = PUM1 PUF domain R5-RQD (Homo sapiens, UniProt Q14671 828-1176, C1007R;R1008Q;Q1011D)
# How it was run: as §1
# PUM1 PUF domain R5-KLC = PUM1 PUF domain R5-KLC (Homo sapiens, UniProt Q14671 828-1176, C1007K;R1008L;Q1011C)
# How it was run: as §1
# PUM1 PUF domain R5-LWR = PUM1 PUF domain R5-LWR (Homo sapiens, UniProt Q14671 828-1176, C1007L;R1008W;Q1011R)
# How it was run: as §1
# PUM1 PUF domain R5-GKC = PUM1 PUF domain R5-GKC (Homo sapiens, UniProt Q14671 828-1176, C1007G;R1008K;Q1011C)
# How it was run: as §1
# PUM1 PUF domain R1-KCR = PUM1 PUF domain R1-KCR (Homo sapiens, UniProt Q14671 828-1176, S863K;R864C;Q867R)
# How it was run: as §1
# PUM1 PUF domain R1-RYE = PUM1 PUF domain R1-RYE (Homo sapiens, UniProt Q14671 828-1176, S863R;R864Y;Q867E)
# How it was run: as §1
# PUM1 PUF domain R1-KDR = PUM1 PUF domain R1-KDR (Homo sapiens, UniProt Q14671 828-1176, S863K;R864D;Q867R)
# How it was run: as §1
# PUM1 PUF domain R7-LTV = PUM1 PUF domain R7-LTV (Homo sapiens, UniProt Q14671 828-1176, S1079L;N1080T;E1083V)
# How it was run: as §1
# PUM1 PUF domain R6-FYM = target: T1, PUM1 PUF domain R6-FYM (Homo sapiens, UniProt Q14671 828-1176, N1043F;Q1047M)
# T1 sequence: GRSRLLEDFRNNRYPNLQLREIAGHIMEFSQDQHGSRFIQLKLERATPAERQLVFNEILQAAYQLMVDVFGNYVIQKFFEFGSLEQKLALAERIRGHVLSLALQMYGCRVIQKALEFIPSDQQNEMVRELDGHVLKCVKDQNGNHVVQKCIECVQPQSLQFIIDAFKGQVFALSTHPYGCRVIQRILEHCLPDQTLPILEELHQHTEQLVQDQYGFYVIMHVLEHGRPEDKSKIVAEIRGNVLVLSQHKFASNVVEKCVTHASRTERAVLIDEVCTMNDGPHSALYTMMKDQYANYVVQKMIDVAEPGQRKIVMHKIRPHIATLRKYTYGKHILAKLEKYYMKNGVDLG
# How it was run: as §1
# PUM1 PUF domain R3-VRN = PUM1 PUF domain R3-VRN (Homo sapiens, UniProt Q14671 828-1176, C935V;Q939N)
# How it was run: as §1
# PUM1 PUF domain R3-DFA = PUM1 PUF domain R3-DFA (Homo sapiens, UniProt Q14671 828-1176, C935D;R936F;Q939A)
# How it was run: as §1
# PUM1 PUF domain R5-GFI = PUM1 PUF domain R5-GFI (Homo sapiens, UniProt Q14671 828-1176, C1007G;R1008F;Q1011I)
# How it was run: as §1
# PUM1 PUF domain R6-NRR = target: T2, PUM1 PUF domain R6-NRR (Homo sapiens, UniProt Q14671 828-1176, Y1044R;Q1047R)
# T2 sequence: T1 sequence with F216N, Y217R, M220R
# How it was run: as §1
# PUM1 PUF domain R4-INC = PUM1 PUF domain R4-INC (Homo sapiens, UniProt Q14671 828-1176, N971I;H972N;Q975C)
# How it was run: as §1
# Sequence of PUM1 PUF domain R7-LTV (Q14671 828-1176 S1079L/N1080T/E1083V): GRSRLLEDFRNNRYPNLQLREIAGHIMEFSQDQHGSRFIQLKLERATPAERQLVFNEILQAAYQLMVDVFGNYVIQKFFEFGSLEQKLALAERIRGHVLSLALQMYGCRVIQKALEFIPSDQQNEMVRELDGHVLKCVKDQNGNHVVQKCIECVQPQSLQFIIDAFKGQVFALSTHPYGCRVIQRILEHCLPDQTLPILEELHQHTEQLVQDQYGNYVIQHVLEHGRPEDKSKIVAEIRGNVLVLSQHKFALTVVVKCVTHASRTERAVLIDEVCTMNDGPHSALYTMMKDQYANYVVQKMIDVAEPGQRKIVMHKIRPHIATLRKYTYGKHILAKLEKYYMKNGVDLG
sequence,measurement,setting,value
GGCUAGAACUAGUGGAUCCCCCGGCGCCCGGCGGCUCGAGCCCGGGUAAGUGUUAAUAGUCUGCAUGCCGCCGGGCGCCAUGCCUGCAGGUCGACUCUAGAAAACAUG,binding signal,PUM1 PUF domain R5-KAC,3.67 log2 enrichment (interaction score)
same,binding signal,PUM1 PUF domain R5-NSD,4.22 log2 enrichment (interaction score)
GGCUAGAACUAGUGGAUCCCCCGGCGCCCGGCGGCUCGAGCCCGGGUAAGUGUAAUUAGUCUGCAUGCCGCCGGGCGCCAUGCCUGCAGGUCGACUCUAGAAAACAUG,binding signal,PUM1 PUF domain R3-LWK,5.28 log2 enrichment (interaction score)
same,binding signal,PUM1 PUF domain R3-MFG,4.71 log2 enrichment (interaction score)
same,binding signal,PUM1 PUF domain R3-YRV,0.78 log2 enrichment (interaction score)
same,binding signal,PUM1 PUF domain R3-FCR,1.6 log2 enrichment (interaction score)
GGCUAGAACUAGUGGAUCCCCCGGCGCCCGGCGGCUCGAGCCCGGGUAAGUGUCAAUAGUCUGCAUGCCGCCGGGCGCCAUGCCUGCAGGUCGACUCUAGAAAACAUG,binding signal,PUM1 PUF domain R5-RQD,3.67 log2 enrichment (interaction score)
same,binding signal,PUM1 PUF domain R5-KAC,4.63 log2 enrichment (interaction score)
same,binding signal,PUM1 PUF domain R5-KLC,2.5 log2 enrichment (interaction score)
same,binding signal,PUM1 PUF domain R5-LWR,3.23 log2 enrichment (interaction score)
same,binding signal,PUM1 PUF domain R5-GKC,2.56 log2 enrichment (interaction score)
GGCUAGAACUAGUGGAUCCCCCGGCGCCCGGCGGCUCGAGCCCGGGUAAGUGUAAAUGGUCUGCAUGCCGCCGGGCGCCAUGCCUGCAGGUCGACUCUAGAAAACAUG,binding signal,PUM1 PUF domain R1-KCR,2.46 log2 enrichment (interaction score)
GGCUAGAACUAGUGGAUCCCCCGGCGCCCGGCGGCUCGAGCCCGGGUAAGUGUAAAUCGUCUGCAUGCCGCCGGGCGCCAUGCCUGCAGGUCGACUCUAGAAAACAUG,binding signal,PUM1 PUF domain R1-KCR,7.51 log2 enrichment (interaction score)
same,binding signal,PUM1 PUF domain R1-RYE,1.44 log2 enrichment (interaction score)
same,binding signal,PUM1 PUF domain R1-KDR,3.98 log2 enrichment (interaction score)
GGCUAGAACUAGUGGAUCCCCCGGCGCCCGGCGGCUCGAGCCCGGGUAAGUGUAAGUAGUCUGCAUGCCGCCGGGCGCCAUGCCUGCAGGUCGACUCUAGAAAACAUG,binding signal,PUM1 PUF domain R3-MFG,5.73 log2 enrichment (interaction score)
same,binding signal,PUM1 PUF domain R3-YRV,4.59 log2 enrichment (interaction score)
same,binding signal,PUM1 PUF domain R3-FCR,5.77 log2 enrichment (interaction score)
GGCUAGAACUAGUGGAUCCCCCGGCGCCCGGCGGCUCGAGCCCGGGUAAGUUUAAAUAGUCUGCAUGCCGCCGGGCGCCAUGCCUGCAGGUCGACUCUAGAAAACAUG,binding signal,PUM1 PUF domain R7-LTV,4.94 log2 enrichment (interaction score)
GGCUAGAACUAGUGGAUCCCCCGGCGCCCGGCGGCUCGAGCCCGGGUAAGUGUAAAUAGUCUGCAUGCCGCCGGGCGCCAUGCCUGCAGGUCGACUCUAGAAAACAUG,binding signal,PUM1 PUF domain R3-LWK,3.42 log2 enrichment (interaction score)
same,binding signal,PUM1 PUF domain R6-FYM,2.99 log2 enrichment (interaction score)
same,binding signal,PUM1 PUF domain R3-MFG,2.43 log2 enrichment (interaction score)
same,binding signal,PUM1 PUF domain R3-YRV,0.2 log2 enrichment (interaction score)
same,binding signal,PUM1 PUF domain R3-VRN,3.59 log2 enrichment (interaction score)
same,binding signal,PUM1 PUF domain R5-GKC,0.78 log2 enrichment (interaction score)
same,binding signal,PUM1 PUF domain R3-DFA,6.17 log2 enrichment (interaction score)
same,binding signal,PUM1 PUF domain R5-GFI,6.14 log2 enrichment (interaction score)
same,binding signal,PUM1 PUF domain R6-NRR,4.3 log2 enrichment (interaction score)
GGCUAGAACUAGUGGAUCCCCCGGCGCCCGGCGGCUCGAGCCCGGGUAAGUGCAAAUAGUCUGCAUGCCGCCGGGCGCCAUGCCUGCAGGUCGACUCUAGAAAACAUG,binding signal,PUM1 PUF domain R6-NRR,4.48 log2 enrichment (interaction score)
GGCUAGAACUAGUGGAUCCCCCGGCGCCCGGCGGCUCGAGCCCGGGUAAGUGUAUAUAGUCUGCAUGCCGCCGGGCGCCAUGCCUGCAGGUCGACUCUAGAAAACAUG,binding signal,PUM1 PUF domain R4-INC,4.14 log2 enrichment (interaction score)
GGCUAGAACUAGUGGAUCCCCCGGCGCCCGGCGGCUCGAGCCCGGGUAAGUGUAAAUUGUCUGCAUGCCGCCGGGCGCCAUGCCUGCAGGUCGACUCUAGAAAACAUG,binding signal,PUM1 PUF domain R1-KCR,5.43 log2 enrichment (interaction score)
same,binding signal,PUM1 PUF domain R1-RYE,2.61 log2 enrichment (interaction score)
